# Experimental data: the supplement of paper PMC10849652
# The full data set covers some 7,900 targets. This sample favours those with a hit. About 0.6% of all pairs of compound and target were hits. A number with no mark means an inactive call.
# Assays:
# Experiment in all cases: log2 fold change, soluble protein after heating vs DMSO (PISA); higher = thermal stabilisation; K562 cells, 10 uM, 30 min; active = over 0.2 and 3.5 SD of the protein, either way, in both replicates (recomputed)
# bafetinib = compound: Cc1ccc(NC(=O)c2ccc(CN3CC[C@H](N(C)C)C3)c(C(F)(F)F)c2)cc1Nc1nccc(-c2cncnc2)n1 [bafetinib]
# In short: (§1)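 Values are thermal stability changes relative to control samples and are taken from duplicates. They are stated as log2 fold changes. Before quantification by TMTpro 16plex LC-MS/MS with equalised channel sums, K562 cells at 2×10^6 cells/mL were treated with 10 μM compound for 30 min, heated in aliquots for 3 min across 48°C-58°C, pooled, extracted in PBS with 0.5% NP-40 at 4°C, and centrifuged at 21,000xg for 90 min to give the soluble supernatant.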
# [1] = compound: Cc1cccc(CC(=O)N2CCc3c2ccc(-c2cn(C)c4ncnc(N)c24)c3F)n1
# In short: as §1
# nilotinib = compound: Cc1cn(-c2cc(NC(=O)c3ccc(C)c(Nc4nccc(-c5cccnc5)n4)c3)cc(C(F)(F)F)c2)cn1 [nilotinib]
# In short: as §1
# [2] = compound: Cc1nc(Nc2n[nH]c3c2CN(C(=O)N[C@H](CN(C)C)c2ccccc2)C3(C)C)c2sccc2n1
# In short: as §1
# dasatinib = compound: Cc1nc(Nc2ncc(C(=O)Nc3c(C)cccc3Cl)s2)cc(N2CCN(CCO)CC2)n1 [dasatinib]
# In short: as §1
# [3] = compound: Cc1ncc(-c2ccnc(Nc3ccc(S(C)(=O)=O)cc3)n2)n1C(C)C
# In short: as §1
# [4] = compound: Cn1cc(-c2ccc3c(c2)CCN3C(=O)Cc2cccc(C(F)(F)F)c2)c2c(N)ncnc21
# In short: as §1
# [5] = compound: Cn1cc(-c2ccc3nnc(C(F)(F)c4ccc5ncccc5c4)n3n2)cn1
# In short: as §1
# tipifarnib = compound: Cn1cncc1[C@@](N)(c1ccc(Cl)cc1)c1ccc2c(c1)c(-c1cccc(Cl)c1)cc(=O)n2C [tipifarnib]
# In short: as §1
# mubritinib = compound: FC(F)(F)c1ccc(/C=C/c2nc(COc3ccc(CCCCn4ccnn4)cc3)co2)cc1 [mubritinib]
# In short: as §1
# Chain of UniProt Q9Y680 (Q9Y680 whole entry, looked up): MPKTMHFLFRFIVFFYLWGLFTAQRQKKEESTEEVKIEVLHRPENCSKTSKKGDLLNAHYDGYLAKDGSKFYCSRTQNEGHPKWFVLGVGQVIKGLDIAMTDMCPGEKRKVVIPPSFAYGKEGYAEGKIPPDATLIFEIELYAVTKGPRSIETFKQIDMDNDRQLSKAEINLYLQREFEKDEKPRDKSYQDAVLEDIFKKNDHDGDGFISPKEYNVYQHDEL
# Chain of UniProt Q6Y7W6 (Q6Y7W6 whole entry, looked up): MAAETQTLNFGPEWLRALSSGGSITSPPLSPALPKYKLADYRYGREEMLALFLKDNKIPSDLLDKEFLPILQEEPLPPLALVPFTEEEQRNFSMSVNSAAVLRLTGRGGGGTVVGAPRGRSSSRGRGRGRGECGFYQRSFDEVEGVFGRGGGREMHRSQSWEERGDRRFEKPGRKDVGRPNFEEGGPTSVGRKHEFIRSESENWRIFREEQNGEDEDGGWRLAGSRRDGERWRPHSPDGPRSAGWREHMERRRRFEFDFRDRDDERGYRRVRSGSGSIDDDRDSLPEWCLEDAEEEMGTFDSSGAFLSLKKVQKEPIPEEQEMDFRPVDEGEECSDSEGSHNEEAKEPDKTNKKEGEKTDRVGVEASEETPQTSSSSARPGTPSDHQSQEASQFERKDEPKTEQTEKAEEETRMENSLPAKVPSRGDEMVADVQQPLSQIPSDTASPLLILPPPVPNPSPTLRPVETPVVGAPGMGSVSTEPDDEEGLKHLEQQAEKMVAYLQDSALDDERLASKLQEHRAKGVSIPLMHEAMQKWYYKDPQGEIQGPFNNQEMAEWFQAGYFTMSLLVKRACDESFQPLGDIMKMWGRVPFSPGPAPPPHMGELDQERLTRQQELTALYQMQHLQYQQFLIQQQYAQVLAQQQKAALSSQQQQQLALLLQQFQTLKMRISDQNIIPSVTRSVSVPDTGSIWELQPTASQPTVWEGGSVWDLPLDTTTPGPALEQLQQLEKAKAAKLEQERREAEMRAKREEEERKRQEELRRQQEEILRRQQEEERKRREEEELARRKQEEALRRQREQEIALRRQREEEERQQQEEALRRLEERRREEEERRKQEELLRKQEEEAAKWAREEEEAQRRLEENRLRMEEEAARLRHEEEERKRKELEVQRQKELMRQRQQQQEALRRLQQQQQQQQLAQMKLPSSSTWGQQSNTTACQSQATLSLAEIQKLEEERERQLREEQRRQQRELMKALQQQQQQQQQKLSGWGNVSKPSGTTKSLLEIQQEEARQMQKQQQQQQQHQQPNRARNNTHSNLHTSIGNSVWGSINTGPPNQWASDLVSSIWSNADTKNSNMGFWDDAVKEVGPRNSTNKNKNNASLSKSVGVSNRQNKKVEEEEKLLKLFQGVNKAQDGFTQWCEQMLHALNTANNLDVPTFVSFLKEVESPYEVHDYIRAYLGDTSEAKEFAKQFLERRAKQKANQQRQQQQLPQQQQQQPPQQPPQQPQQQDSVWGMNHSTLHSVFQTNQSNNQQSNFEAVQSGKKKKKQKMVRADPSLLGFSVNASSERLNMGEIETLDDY
# Chain of UniProt O00458 (O00458 whole entry, looked up): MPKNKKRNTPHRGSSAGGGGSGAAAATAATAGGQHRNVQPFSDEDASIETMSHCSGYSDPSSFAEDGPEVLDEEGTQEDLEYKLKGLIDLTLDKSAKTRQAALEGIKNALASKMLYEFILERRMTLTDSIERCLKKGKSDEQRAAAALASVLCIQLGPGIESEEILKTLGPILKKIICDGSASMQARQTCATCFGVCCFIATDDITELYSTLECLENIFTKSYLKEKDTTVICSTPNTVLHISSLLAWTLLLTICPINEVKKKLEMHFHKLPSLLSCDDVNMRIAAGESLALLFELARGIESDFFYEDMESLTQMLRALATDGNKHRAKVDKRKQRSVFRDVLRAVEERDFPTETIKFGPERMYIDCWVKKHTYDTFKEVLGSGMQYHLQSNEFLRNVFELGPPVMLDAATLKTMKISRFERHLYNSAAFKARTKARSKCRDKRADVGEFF
# Chain of UniProt P21333 (P21333 whole entry, looked up): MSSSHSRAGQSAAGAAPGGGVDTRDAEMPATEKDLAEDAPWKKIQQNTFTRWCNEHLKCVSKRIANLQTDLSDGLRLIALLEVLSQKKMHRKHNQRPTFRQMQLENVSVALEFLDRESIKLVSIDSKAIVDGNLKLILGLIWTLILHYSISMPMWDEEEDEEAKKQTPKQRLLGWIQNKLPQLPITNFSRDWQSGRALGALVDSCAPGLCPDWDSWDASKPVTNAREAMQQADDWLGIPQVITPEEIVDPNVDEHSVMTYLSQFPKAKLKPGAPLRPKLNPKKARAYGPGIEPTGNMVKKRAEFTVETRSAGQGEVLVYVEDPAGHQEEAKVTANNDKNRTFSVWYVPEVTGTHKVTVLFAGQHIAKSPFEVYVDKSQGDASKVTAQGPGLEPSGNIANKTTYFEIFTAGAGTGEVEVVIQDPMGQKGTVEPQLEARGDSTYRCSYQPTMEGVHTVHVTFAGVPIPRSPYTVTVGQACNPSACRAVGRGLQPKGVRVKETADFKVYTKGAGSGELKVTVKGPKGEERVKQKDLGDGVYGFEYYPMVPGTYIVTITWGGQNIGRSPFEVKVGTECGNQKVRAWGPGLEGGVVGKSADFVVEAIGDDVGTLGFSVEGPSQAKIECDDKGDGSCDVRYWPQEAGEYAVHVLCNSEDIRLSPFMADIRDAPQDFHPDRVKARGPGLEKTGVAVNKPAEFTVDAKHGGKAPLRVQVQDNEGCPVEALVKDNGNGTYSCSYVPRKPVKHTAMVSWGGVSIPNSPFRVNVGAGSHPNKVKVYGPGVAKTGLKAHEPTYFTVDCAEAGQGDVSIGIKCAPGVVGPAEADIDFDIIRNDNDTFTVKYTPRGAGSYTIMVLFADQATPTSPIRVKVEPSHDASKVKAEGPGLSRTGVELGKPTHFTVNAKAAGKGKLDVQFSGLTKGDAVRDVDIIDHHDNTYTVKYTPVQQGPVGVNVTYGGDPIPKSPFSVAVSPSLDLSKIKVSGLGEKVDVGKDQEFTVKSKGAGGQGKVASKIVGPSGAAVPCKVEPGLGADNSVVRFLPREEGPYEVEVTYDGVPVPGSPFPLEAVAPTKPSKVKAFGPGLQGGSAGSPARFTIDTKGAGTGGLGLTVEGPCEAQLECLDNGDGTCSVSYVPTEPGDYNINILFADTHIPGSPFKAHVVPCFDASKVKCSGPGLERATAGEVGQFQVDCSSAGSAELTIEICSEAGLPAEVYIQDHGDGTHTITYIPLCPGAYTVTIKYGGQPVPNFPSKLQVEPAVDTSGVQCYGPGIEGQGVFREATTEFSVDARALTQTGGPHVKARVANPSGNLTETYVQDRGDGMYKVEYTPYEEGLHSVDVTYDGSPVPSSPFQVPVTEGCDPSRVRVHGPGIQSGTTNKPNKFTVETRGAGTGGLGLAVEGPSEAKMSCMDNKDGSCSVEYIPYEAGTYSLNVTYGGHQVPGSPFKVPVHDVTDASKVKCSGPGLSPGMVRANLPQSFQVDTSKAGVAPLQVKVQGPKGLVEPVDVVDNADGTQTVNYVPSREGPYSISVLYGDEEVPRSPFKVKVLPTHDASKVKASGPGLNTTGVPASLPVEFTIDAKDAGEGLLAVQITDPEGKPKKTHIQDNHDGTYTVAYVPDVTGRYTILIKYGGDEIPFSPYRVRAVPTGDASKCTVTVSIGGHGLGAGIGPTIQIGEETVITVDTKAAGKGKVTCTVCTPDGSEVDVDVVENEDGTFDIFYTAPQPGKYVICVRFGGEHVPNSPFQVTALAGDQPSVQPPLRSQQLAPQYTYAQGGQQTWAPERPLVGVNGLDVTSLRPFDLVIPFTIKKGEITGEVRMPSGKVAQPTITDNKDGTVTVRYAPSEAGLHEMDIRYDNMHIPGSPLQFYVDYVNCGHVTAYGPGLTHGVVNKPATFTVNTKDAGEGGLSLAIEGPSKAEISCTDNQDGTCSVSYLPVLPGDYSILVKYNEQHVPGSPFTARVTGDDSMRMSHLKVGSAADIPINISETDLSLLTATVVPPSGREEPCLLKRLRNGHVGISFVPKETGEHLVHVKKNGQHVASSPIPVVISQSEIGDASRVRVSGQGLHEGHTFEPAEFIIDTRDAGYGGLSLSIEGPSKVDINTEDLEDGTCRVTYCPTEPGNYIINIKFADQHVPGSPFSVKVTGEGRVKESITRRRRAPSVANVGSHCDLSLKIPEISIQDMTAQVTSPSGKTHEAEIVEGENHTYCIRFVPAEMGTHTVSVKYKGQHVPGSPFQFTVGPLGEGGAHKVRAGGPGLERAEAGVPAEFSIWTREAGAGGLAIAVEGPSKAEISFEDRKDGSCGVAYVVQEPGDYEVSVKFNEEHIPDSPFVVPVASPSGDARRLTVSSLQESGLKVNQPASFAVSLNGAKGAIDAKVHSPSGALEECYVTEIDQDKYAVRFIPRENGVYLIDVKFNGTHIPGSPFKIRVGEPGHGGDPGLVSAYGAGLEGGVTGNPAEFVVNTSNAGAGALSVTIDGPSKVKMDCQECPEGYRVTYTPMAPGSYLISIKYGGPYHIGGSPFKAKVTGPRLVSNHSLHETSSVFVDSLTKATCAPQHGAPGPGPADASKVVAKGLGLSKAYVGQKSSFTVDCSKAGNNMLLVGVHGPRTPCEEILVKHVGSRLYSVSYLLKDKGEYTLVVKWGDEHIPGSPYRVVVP
# Chain of UniProt Q8WXD5 (Q8WXD5 whole entry, looked up): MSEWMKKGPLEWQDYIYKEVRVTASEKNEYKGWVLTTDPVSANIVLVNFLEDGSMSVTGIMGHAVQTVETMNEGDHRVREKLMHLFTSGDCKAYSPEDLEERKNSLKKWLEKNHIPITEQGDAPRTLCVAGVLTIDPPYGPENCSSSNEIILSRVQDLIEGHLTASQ
# Chain of UniProt Q92522 (Q92522 whole entry, looked up): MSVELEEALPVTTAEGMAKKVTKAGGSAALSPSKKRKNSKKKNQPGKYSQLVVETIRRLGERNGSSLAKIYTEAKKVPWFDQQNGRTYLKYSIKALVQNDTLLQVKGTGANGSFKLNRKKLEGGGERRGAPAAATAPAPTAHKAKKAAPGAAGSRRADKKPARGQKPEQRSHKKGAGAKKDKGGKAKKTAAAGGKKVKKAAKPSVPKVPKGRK
Target,log2 fold change (bafetinib),log2 fold change [1],log2 fold change (nilotinib),log2 fold change [2],log2 fold change (dasatinib),log2 fold change [3],log2 fold change [4],log2 fold change [5],log2 fold change (tipifarnib),log2 fold change (mubritinib)
GTF2B (UniProt Q00403),-0.005,0.139,-0.134,-0.13,-0.247,0.006,0.031,0.102,-0.082,0.007
HDAC10 (UniProt Q969S8),-0.255,-0.073,-0.118,-0.075,-0.027,-0.08,0.071,0.001,0.046,0.116
HMGB3 (UniProt O15347),-0.057,-0.009,0.051,-0.013,0.066,0.03,0.014,-0.084,-0.024,0.01
HDAC6 (UniProt Q9UBN7),-0.18,-0.086,0.126,-0.026,-0.107,-0.084,0.055,-0.005,-0.009,0.086
H2AZ1 (UniProt P0C0S5),0.173,-0.204,-0.138,-0.029,-0.092,-0.006,-0.369,-0.133,0.013,-0.083
FLNA (UniProt P21333),0.011,0.059,-0.056,-0.025,-0.158,0.059,-0.053,0.007,-0.176,0.112
H1FX (UniProt Q92522),0.248,0.048,0.035,0.079,0.043,0.039,-0.189,-0.113,0.126,-0.138
HADHB (UniProt P55084),0.251,0.132,0.074,-0.106,-0.072,0.032,0.155,0.108,-0.264,0.571 (active)
GTF3C4 (UniProt Q9UKN8),-0.065,0.019,-0.034,-0.069,-0.024,0.036,-0.017,-0.007,0.014,0.01
GTF2A1 (UniProt P52655),0,-0.047,0.111,-0.047,0.068,-0.078,0.081,0.349,0.144,-0.008
GNPAT (UniProt O15228),-0.129,0.045,-0.011,-0.008,0.014,-0.028,0.059,0.005,0.031,0.005
FARS2 (UniProt O95363),-0.058,0.064,-0.126,0.079,-0.058,-0.097,0.039,0.039,0.018,-0.168
FANCD2 isoform 1 (UniProt Q9BXW9),-0.06,-0.014,-0.145,0.15,-0.167,-0.119,0.126,0.1,-0.024,0.052
GALNT2 (UniProt Q10471),-0.046,0.041,-0.07,-0.066,-0.004,0.056,0.032,-0.018,0.008,0.008
GATD1 (UniProt Q8NB37),0.008,-0.021,0.059,-0.016,-0.011,0.119,0.046,0.015,0.029,0.035
FNTB (UniProt P49356),0.028,0.015,0.028,0.177,0.22,-0.056,0.196,0.251,0.757 (active),-0.103
FASTKD1 (UniProt Q53R41),0.098,-0.021,-0.183,0.54 (active),-0.168,-0.053,0.217,-0.064,–,–
IFI30 (UniProt P13284),-0.41 (active),0.007,0.068,0.015,0.016,-0.049,0.097,0.002,0.04,0.044
GIGYF2 (UniProt Q6Y7W6),-0.076,0.045,-0.161,-0.105,-0.22,-0.023,0.054,-0.025,-0.119,-0.03
HNRNPUL2 (UniProt Q1KMD3),0,-0.083,-0.001,0.033,0.098,0.097,-0.147,-0.035,0.03,-0.137
IFRD1 (UniProt O00458),0.118,-0.031,0.165,0.056,0.071,0.202,-0.011,-0.005,0.001,0.1
FKBP7 (UniProt Q9Y680),0,-0.04,0.055,-0.058,0.064,0,0.071,0.012,0.027,0.031
HPCAL1 (UniProt P37235),-0.09,0.027,-0.076,0.033,-0.031,-0.028,-0.011,0.053,-0.032,0.016
FKBP4 (UniProt Q02790),-0.014,0.017,-0.05,-0.011,-0.114,0.024,0.033,-0.002,-0.092,0.012
GEMIN6 (UniProt Q8WXD5),-0.011,-0.042,0.004,0.015,-0.024,-0.022,0.018,0.306 (active),-0.002,0.067
IGF2BP2 (UniProt Q9Y6M1),0.121,0.004,-0.058,-0.018,0.038,-0.039,-0.228,-0.191,0.069,-0.071
HSD17B12 (UniProt Q53GQ0),0.067,-0.039,0.184,-0.039,-0.095,0.002,0.092,-0.02,0.089,-0.018
FNTA (UniProt P49354),-0.024,-0.009,-0.002,0.104,0.165,0.019,0.036,0.091,0.429 (active),0.013
